# The full ranking holds about 33,000 sequences; the median of “E-score (-0.5 to 0.5)” is about -0.01, and the highest 2% start at about 0.26. What follows is part of a selection rich in the highest values, with near analogues and random picks from the rest.
# Target: Ste12 (UniProt P13574)
# Test: PBM E-score (8-mer binding enrichment) (E-score (-0.5 to 0.5)); higher = stronger / more preferred TF binding
# Conditions: protein concentration: 200 nM; construct: GST-DNA-binding domain
# Summary of the method: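 For each ungapped eight-base word taken together with its reverse complement, the Universal PBM Analysis Suite assigned an E-score. Binding data came from GST-tagged yeast transcription factors, applied at about 100-200 nM, on universal all-10-mer Agilent arrays made double-stranded by primer extension. Fluorescent anti-GST marked bound protein, and scans were normalised with masliner.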
# Sequence of UniProt P13574 (P13574 whole entry): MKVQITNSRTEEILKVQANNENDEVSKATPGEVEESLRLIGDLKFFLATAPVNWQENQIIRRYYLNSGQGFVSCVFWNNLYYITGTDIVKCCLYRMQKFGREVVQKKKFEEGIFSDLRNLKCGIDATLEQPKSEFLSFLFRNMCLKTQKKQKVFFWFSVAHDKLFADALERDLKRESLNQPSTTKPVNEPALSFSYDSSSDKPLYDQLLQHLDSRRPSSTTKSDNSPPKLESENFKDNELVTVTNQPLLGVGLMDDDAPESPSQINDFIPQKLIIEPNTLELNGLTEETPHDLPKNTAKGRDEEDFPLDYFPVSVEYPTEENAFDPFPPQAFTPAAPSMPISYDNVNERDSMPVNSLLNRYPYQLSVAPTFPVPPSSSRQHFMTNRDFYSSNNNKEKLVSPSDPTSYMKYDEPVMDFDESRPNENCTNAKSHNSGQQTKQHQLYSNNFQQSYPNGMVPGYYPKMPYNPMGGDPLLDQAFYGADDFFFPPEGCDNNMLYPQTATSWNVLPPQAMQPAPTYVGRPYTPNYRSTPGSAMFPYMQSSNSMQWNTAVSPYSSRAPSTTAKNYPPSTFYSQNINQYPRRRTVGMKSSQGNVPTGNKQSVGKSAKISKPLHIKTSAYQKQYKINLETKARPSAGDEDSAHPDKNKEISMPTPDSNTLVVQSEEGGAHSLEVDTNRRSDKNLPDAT
row,Sequence,PBM E-score
1,CTTTGTAA,0.152
2,TAACATAA,0.275
3,ATTAAGGG,0.0581
4,TAATAATA,0.181
5,CGCCGCCC,0.239
6,AACATTTC,0.0303
7,AGGTAGAG,-0.0159
8,ACTAAAGC,0.0971
9,GAGATCTC,-0.14
10,CACCCAAC,-0.0687
11,CTACCAAA,0.0171
12,ATTTAATC,0.209
13,ATGGCCGC,-0.0598
14,ATTAAAGA,0.0703
15,CCCGAAAG,0.00951
16,AGGCTCGG,-0.112
17,TCCCAGAA,-0.0433
18,CGAATTAG,0.095
19,AGGCGAAG,-0.178
20,TCATAAAA,0.231
21,AATTGAAC,-0.0364
22,TCATTAAA,0.324
23,CTACCGAA,-0.131
24,CGGTAACG,-0.141
25,AAACGTGA,0.312

row,Sequence,PBM E-score
1,AACATAAC,0.0575
2,GATATTGC,0.0418
3,CTTTGAAC,0.0927
4,AAAACGGT,0.152
5,ACCGCGCC,-0.034
6,AATTTTAT,0.217
7,CTCGCAGC,0.0324
8,ATTATTTA,0.281
9,TATTAAGA,0.0777
10,CACTTAAC,-0.121
11,GAAAAATA,0.217
12,AACAGGGC,0.0987
13,GGTTACAA,0.284
14,ATTGTGTG,-0.0472
15,ATCTTATA,0.0647
16,CTGCAAGC,-0.141
17,CGGTACTA,-0.0556
18,CATAAATA,0.268
19,CGTTGAAA,0.185
20,CGTTTAGC,-0.0383
21,AAGTTTTG,0.116
22,GAGGGCCA,0.0172
23,ACTTTAAT,0.263
24,CTTATTAC,0.0999
25,GGATTTAA,0.243

row,Sequence,PBM E-score
1,CGAGTCAC,-0.0334
2,AGTTCGAC,-0.147
3,CATGAAAC,0.484
4,CGCATGAC,-0.0101
5,ATCAACTG,-0.112
6,GGGTGGGA,0.319
7,GTCGCTTA,-0.193
8,ATTTGAAG,0.0968
9,TCGAAAAA,0.238
10,CACCCTGA,-0.00848
11,AAAATTGA,0.226
12,AAAAGTAT,0.178
13,CGAAAAAA,0.308
14,AAAGAATC,0.136
15,ATTCGCGA,0.0844
16,CTCTCAAA,0.0271
17,GCTGAAAA,0.17
18,AGTTTCTA,0.16
19,CTCACAGA,0.00059
20,CTAGGAAA,-0.0731
21,GAACTCCC,0.0278
22,GCACGCCA,-0.201
23,CAAATACC,0.185
24,CATGAAGA,-0.0377
25,TTAGGAAA,0.292

row,Sequence,PBM E-score
1,AGTATACA,-0.108
2,CATCCCAA,0.0892
3,TGGTGCAA,-0.18
4,AACTTTAG,0.0874
5,AAATTGTA,0.048
6,GATCGATA,0.0823
7,AATAGTTG,0.255
8,ATATAAAC,0.161
9,AGAACATC,-0.0976
10,GAATCGAA,0.296
11,AACAACGC,0.111
12,CACGGGCG,0.00735
13,CGGTTTGC,0.0736
14,TAATTCTA,0.267
15,CTAAAATA,0.181
16,CAACTTGA,0.0746
17,ACCAACAG,-0.042
18,ACGCTGTG,-0.038
19,ATAAACTG,0.302
20,CTGTTTTC,0.0946
21,CTTTAAAC,0.0682
22,ACAAATCA,0.0844
23,CAATGCAC,-0.042
24,CCTTTTAA,0.0649
25,AATGTTAG,-0.00616

row,Sequence,PBM E-score
1,ATACTCGG,-0.0182
2,CATAATAA,0.136
3,ACTACTCA,-0.0467
4,AAGTACGT,-0.0519
5,GTATGATA,0.0429
6,TTAAAAAA,0.294
7,GAATGATA,0.309
8,GGGTTTCA,0.435
9,AAAATTAG,0.31
10,TGGCCCCA,-0.094
11,AAAGCGAA,0.133
12,CGAACGAC,-0.034
13,GCCCTCGA,-0.216
14,ATAGAGCC,-0.0936
15,GTCCATAA,-0.172
16,GCGCACCC,-0.0102
17,CTGACTAA,-0.00263
18,CCCATAGA,-0.143
19,AAAACCGC,0.0403
20,ATGAGGTC,0.0263
21,CGCAGAAC,-0.122
22,CAATTTAG,0.118
23,GGCAATGA,-0.192
24,AAAAATAA,0.229
25,CGGGTTTC,0.323

row,Sequence,PBM E-score
1,GCCAATGA,-0.228
2,AGTTCAAA,0.138
3,TAATTTAA,0.3
4,ATTGGGAA,0.0116
5,AAAATAAG,0.183
6,AGTGACAG,-0.057
7,ACCCGCCC,0.361
8,TACAACTA,0.268
9,GAGCCAGA,-0.0414
10,AAAACACG,0.304
11,AATGTTAA,0.102
12,ACATCGAA,0.0463
13,GGGAAAAC,0.116
14,CCATTGCA,0.0632
15,ACAGAATG,0.0528
16,AAGCAGAA,0.109
17,GATTGAAA,0.243
18,AGAAACAC,0.121
19,AGCCTCTG,-0.135
20,AAGTTGCA,-0.0946
21,GGAAATAA,0.284
22,CTCAAAAA,0.178
23,AAACAACG,0.0956
24,GAATGAGA,-0.00579
25,ATTCGAAG,-0.0567

row,Sequence,PBM E-score
1,GGTAAACA,0.28
2,TTGCAAAA,0.242
3,CAATCCGC,0.0698
4,AGTTACAA,0.157
5,TGAGACAA,0.274
6,CCGCTAAG,0.109
7,CCGAAAAG,0.235
8,TGGAAAAA,0.302
9,CTGTACTC,-0.247
10,AAGAAGAA,0.123
11,AATTAGTA,0.263
12,TCACTTAA,0.191
13,AAATTTAT,0.263
14,CAGTGAAA,0.197
15,CAGTGGGA,-0.0936
16,GTGCGCAC,0.355
17,ATTTTAAG,0.161
18,CAGCAGCC,-0.0193
19,ATAACATC,0.0956
20,CTTCAAAA,0.191
21,GCGACCTA,-0.062
22,ATAAAGAC,-0.0448

# — the supplement of paper PMC3334620
